Hit rate of the full screen: of about 1,800 compounds, fewer than 10 were called active. How the calls were made is not given here. Not all results are given here. Entries with a potency or affinity are not part of this list.
Test: antiviral activity against H1N1 influenza, dose response, cell-based, strain KY180 (AID 540254)
Conditions: H1N1 KY180 influenza antiviral cell-based screen; series mostly up to 40 µM

Compound	outcome
Cc1cccc2sc(NNC(=O)c3ccc(S(=O)(=O)N4CCc5ccccc5C4)cc3)nc12	inactive
CCOc1ccc(C(=S)NC2CCCCC2)cc1OC	inactive
c1ccc2[nH]c(CSc3nc4ccccc4o3)nc2c1	inactive
CCCCOC(=O)Nc1ccc(S(=O)(=O)Nc2cc(C)nc(C)n2)cc1	inactive
Cc1cc(C(=O)N/N=C/c2c(C)[nH]n(-c3ccccc3)c2=O)n[nH]1	inactive
C=CCOc1cccc(/C=N/NC(=O)CC(=O)NC2CCCCC2)c1	inactive
O=C(CSc1n[nH]c(-c2ccccn2)n1)Nc1cccc(Cl)c1	inactive
CN(C)CCCNC(=O)c1ccc(-c2cc(O)c3ncccc3c2)cc1	inactive
Oc1ccc(N=Nc2c(O)ccc3ccccc23)cc1	inactive
CC1=NN(c2ccc(C)cc2)C(=O)/C1=C\C=C\c1ccccc1	inactive
Cc1ccc(C(=O)N/C(=C\c2cccc([N+](=O)[O-])c2)C(=O)NCc2ccncc2)cc1	inactive
CN(C)S(=O)(=O)c1ccc(NC(=O)CSc2ncnc3ccccc23)cc1	inactive
Cc1ccc(S(=O)(=O)C2(C(=O)NCc3ccc4c(c3)OCO4)CC2)cc1	inactive
O=C(Cn1cnc([N+](=O)[O-])n1)N/N=C/c1ccccc1O	inactive
Clc1cc2cccnc2c2ncccc12	inactive
O=C(N/N=C(\Cc1ncc[nH]1)c1ccccc1)c1ccncc1	inactive
CCOC(=O)Cc1nnc(NC(=O)C(CC)Sc2nncn2C)s1 (stereo not drawn)	inactive
Cc1ccc(NC(=O)COc2cccc3ccc(C)nc23)c(Br)c1	inactive
COc1cccc(N=Nc2ccc3ccccc3c2O)c1	inactive
Cn1c(SCC(=O)NC2CC2)nnc1-c1ccccn1	inactive
COc1cc(O)c(/C=N/NC(=O)c2ccncc2)c(OC)c1[N+](=O)[O-]	inactive
COC(=O)c1c(C)oc2ccc(N(C(=O)c3ccncc3)S(=O)(=O)c3ccc4ccccc4c3)cc12	inactive

Compound	outcome
CC(=NNC(=S)N1CC2CCC(CC2)C1)c1nccs1	inactive
CCOc1cccc(/C=N/NC(=O)c2cccnc2)c1O	inactive
O=C(N/N=C/c1cc(O)ccc1Br)c1cccnc1	inactive
COc1cccc2c(=O)n(CC(=O)Nc3ccc(F)cc3F)ccc12	inactive
CC(c1ccccc1)n1c(CO)nc2ccccc21 (stereo not drawn)	inactive
O=C(Nc1nc(-c2ccccn2)cs1)c1ccco1	inactive
O=C1/C(=C/c2ccc(O)c(O)c2)SC(=S)N1Nc1ccccc1	inactive
CN1CCN(c2ccc(N)cc2)CC1	inactive
COC(=O)Cn1c(=O)c2c(nc3n2CC(C)CN3c2ccc(C)c(C)c2)n(C)c1=O (stereo not drawn)	inactive
CCCNC(=O)COC(=O)/C=C/c1ccco1	inactive
CC(C)CCNC(=O)CCC(=O)NNc1nc2ccccc2c2nc(-c3ccccc3)nn12	inactive
CCOc1ccc(NS(=O)(=O)c2ccc(NS(=O)(=O)c3ccc(SC)cc3)cc2)cc1	inactive
COc1ccc(C(C)=O)cc1COC(=O)[C@H](Cc1ccccc1)NC(=O)c1ccco1	inactive
CC(C)CC(C(=O)OCC(=O)Nc1ncc(Cl)cc1Cl)N1C(=O)c2ccccc2C1=O (stereo not drawn)	inactive
CCN1/C(=C/c2ccc3cc(C)cc(C)c3[n+]2CC)Sc2cc(C)ccc21	inactive
Cc1ccc(O)c(N=NC2=C(O)CC(C)(C)CC2=O)c1	inactive
Cc1cc2cc(CNC(=O)NC3CCCCC3)ccc2n1C	inactive
COc1ccc(C(=O)N/N=C(\C)c2ccccn2)cc1OC	inactive
Cc1ccc(NCCCn2cnc(C(=O)Nc3ccc(C)c(C)c3)n2)cc1C	inactive
COC(=O)c1cc(S(=O)(=O)N2CCCCCC2)c[nH]1	inactive
O=C(O)c1ccc(N2C(=O)/C(=C/c3ccc(-c4ccc([N+](=O)[O-])cc4)o3)C=C2c2ccccc2)cc1	inactive
O=C(N/N=C/c1cc([N+](=O)[O-])ccc1O)c1cccc(N2CCCC2=O)c1	inactive

Compound	outcome
O=C(NCc1ccccn1)C(=O)N/N=C/c1ccccc1O	inactive
CCCN1C(=O)/C(=C2\SC(N3CCCCC3)=NC2=O)c2ccccc21	inactive
CCN(Cc1ccccc1)c1ccc(N=Nc2nn(C)c(C)c2[N+](=O)[O-])cc1	inactive
CCOC(=O)N1CCN(c2c(NCCc3ccccc3)c(=O)c2=O)CC1	inactive
CCOc1ccc(-n2c(SCC(=O)Nc3ccccc3C)n[nH]c2=O)cc1	inactive
COc1cc(C=O)ccc1OCC(=O)Nc1ccc2c(c1)OCO2	inactive
CC1=NN(c2ccccc2)C(=O)/C1=C/c1c(O)n(-c2ccc(F)cc2)[nH]c1=O	inactive
Cc1cc(C)cc(N2C(=O)C3NN=C(C(=O)OCc4ccccc4)C3C2=O)c1 (stereo not drawn)	inactive
O=C1CCC(=O)N1CCC(c1ccc(F)cc1)c1ccco1 (stereo not drawn)	inactive
CN(C)c1ccc(N=Cc2ccco2)cc1	inactive
COc1cccc(C(=O)O/N=C(\N)c2ccncc2)c1	inactive
Cc1ccc(NC(=O)N2CCCCCC2)cc1C	inactive
CCN(CC)CCN1C(=O)c2oc3ccc(F)cc3c(=O)c2C1c1ccncc1 (stereo not drawn)	inactive
CN(CC(=O)NCc1ccccn1)S(=O)(=O)c1ccc(Br)cc1	inactive
CC(=O)Nc1cccc(NC(=O)CSc2nn3c(=O)c(C)nnc3s2)c1	inactive
Cc1ccn(CC(=O)N/N=C/c2cc([N+](=O)[O-])ccc2O)n1	inactive
Cc1cccc(NC(=O)CCN2C(=O)c3ccccc3S2(=O)=O)c1C	inactive
O=C(CN1C(=O)C2CCCCC2C1=O)Nc1nc(-c2ccccn2)cs1 (stereo not drawn)	inactive
Cc1c(N=Nc2c(O)n(Cc3ccccc3)c(=O)[nH]c2=O)c(=O)n(-c2ccccc2)n1C	inactive
C=CC(=O)Nc1ccc(N(C)c2ccnc(Nc3ccc(N4CCN(C)CC4)cc3)n2)cc1	inactive
CC(=O)N(Cc1ccc(F)cc1)C1=C(NCCc2ccccc2)C(=O)c2ccccc2C1=O	inactive
O=C(O)c1ccc(N=Nc2c(O)ccc3ncccc23)cc1	inactive

Compound	outcome
Cc1nc2sccn2c(=O)c1S(=O)(=O)Nc1cccc(Cl)c1C	inactive
CC(=NNC(=S)N1CC2CCC(CC2)C1)c1ccncn1	inactive
Clc1ccc(OCc2nc(-c3ccncc3)no2)c(Br)c1	inactive
CN1C(=O)/C(=C/c2cc(N=Nc3ccccc3)ccc2O)SC1=S	inactive
O=C(CSc1ccc(-c2ccccn2)nn1)Nc1ccc(F)c(F)c1	inactive
COc1ccc(N2CCN(C(=O)CCC(=O)N3CCOc4ccc(Cl)cc43)CC2)cc1	inactive
Cc1ccc2ccc3cccnc3c2n1	inactive
Cc1noc(/C=C/N(C)C)c1S(=O)(=O)N1CCCC(C(=O)NC2CCCCC2)C1 (stereo not drawn)	inactive
COc1ccc(N=Nc2cc(OC)c(N)cc2OC)cc1	inactive
O=C(NC(=S)NNC(=O)c1ccccc1O)c1ccco1	inactive
CC1COCC(C)N1C1=C(Cl)C(=O)c2ccccc2C1=O (stereo not drawn)	inactive
COc1ccccc1N1CCN(C2CCCN(C(=O)c3cccc(-c4ccco4)c3)C2)CC1 (stereo not drawn)	inactive
Clc1ccc(-c2ccc(-c3nn4c(-c5ccco5)nnc4s3)o2)cc1	inactive
CCCCCn1cnc2c(sc3nc4c(cc32)CSC(C)(C)C4)c1=O	inactive
CCN(CC)C(=O)C1CCCc2c1[nH]c1ccc(Cl)cc21 (stereo not drawn)	inactive
CC(NC(=O)C(=O)NN=C1CCCCCCC1)c1ccccc1 (stereo not drawn)	inactive
COc1ccc(NC(=O)CSc2n[nH]c(-c3ccccn3)n2)cc1	inactive
O=C(N/N=C/c1c(O)n(C2CC2)c(=S)[nH]c1=O)c1ccccc1O	inactive
Cc1ccc(NC(=O)CSc2nnc(C)c(=O)n2N)c(C)c1	inactive
Cc1ccc(CN2CCC(n3nccc3NC(=O)CCCc3ccccc3)CC2)o1	inactive
O=C1CCCN1CC(=O)N1CCCC(N2CCN(c3cccc(Cl)c3)CC2)C1 (stereo not drawn)	inactive
CCNC(=O)CC1C(=O)N(c2ccc(F)cc2)C(=O)N1Cc1ccc(OC)cc1 (stereo not drawn)	inactive

Compound	outcome
O=C1C=C(c2c(O)ccc3ccccc23)c2ccccc2C1=O	inactive
CCOC(=O)C1=C(C)n2c(s/c(=C/c3cccc([N+](=O)[O-])c3)c2=O)=NC1c1ccc(O)c(OC)c1 (stereo not drawn)	inactive
CCC(C(=O)N/N=C(\C)c1cccnc1)c1ccccc1 (stereo not drawn)	inactive
CN(CCCC(=O)O)c1ccc(N=Nc2ccc([N+](=O)[O-])cc2)cc1	inactive
COc1cccc(C(=O)NN2c3ccccc3CCc3ccccc32)c1	inactive
N#C/C(=C/c1cn(-c2ccccc2)nc1-c1cccc(OCc2ccc(F)cc2)c1)C(=O)NCCCn1ccnc1	inactive
CC1NC(=O)NC1CCCCCC(=O)Nc1ccc(F)c(Cl)c1 (stereo not drawn)	inactive
CCOC(=O)C(C(C)=O)c1c(Br)c(O)c(O)c2c(C(=O)c3ccc(C)cc3)coc12 (stereo not drawn)	inactive
Cc1ccc(-n2c(SCC(=O)NCc3ccco3)nc3c([nH]c4ccccc43)c2=O)cc1	inactive
CC(C)CC1Nc2ncnc(N3CCN(c4ccccc4)CC3)c2N(Cc2ccccc2)C1=O (stereo not drawn)	inactive
C[C@@H](C(=O)Nc1nc(-c2ccccn2)cs1)N1C(=O)C2CCCCC2C1=O (stereo partly drawn)	inactive
COc1ccc(C2(c3ccc(OC)cc3)NC(=O)N(CC(=O)Nc3ccc(OC(F)F)cc3)C2=O)cc1	inactive
Cn1nc(CC(=O)NC2CCCCCC2)c2ccccc2c1=O	inactive
O=C(CCS(=O)(=O)c1ccc(F)cc1)Nc1nc(-c2ccccn2)cs1	inactive
COc1ccc(C2C(C#N)=C(N)Nc3onc(C(C)(C)C)c32)c(OC)c1 (stereo not drawn)	inactive
Oc1cccc(/C=N/NC(=S)Nc2cccnc2)c1O	inactive
CCOC(=O)c1c(C)[nH]c(C(=O)N/N=C/c2cc([N+](=O)[O-])ccc2O)c1C	inactive
Cc1[nH]c2ccccc2c1C(c1ccccn1)c1c(C)[nH]c2ccccc12	inactive
Cc1[nH]c2ccccc2c1SCC(=O)N1CCOCC1	inactive
Cc1ccc(S(=O)(=O)NCc2ccc3c(c2)cc(C)n3C)cc1	inactive

From PubChem BioAssay AID540254 (Southern Research Specialized Biocontainment Screening …, 2011)
